Measurements taken from PubChem BioAssay.
Calls of active or inactive are those of the source.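 Rule for the calls, unless noted: active = inhibition of the reporter signal at or above 50%; inactive = inhibition below 50%.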

How the values were obtained:
[1] = inhibitors of TNFa-induced NFkB p65 translocation, primary screen, imaging, HUVEC, MLSMR starter and 10KST1 sets (AID 438;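 active = inhibition above 20% together with a positive visual image hit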;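 note: compound added about 3h40 before a 20 min TNFalpha stimulation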;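 for inhibition: signal is the nuclear over cytoplasmic p65 intensity ratio per well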); settings: HUVEC TNFa-induced p65 nuclear translocation; cell count: measured here: nuclei count (cytotoxicity indicator), at 2.08 µM; inhibition: at 2 µM, stronger effect = higher value, 0% TNFa-plus-vehicle, 100% no-TNFa wells
[2] = inhibitors of mutant huntingtin aggregation, primary screen, imaging, exon1htt(103Q)mCFP cells, high-content imaging (AID 483;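 active = visual image review flags a hit and inhibition of aggregation exceeds 20%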;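 note: compound exposure lasted 3 days before fixation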;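 for nuclei count: percent of the per-plate median nuclei count of sample wells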); settings: exon1htt(103Q)mCFP cell line, aggregate imaging, at 2 µM; inhibition of aggregation: stronger effect = higher value; nuclei count: measured here: cell count, toxicity
[3] = inhibitors of E-selectin induction by TNFa, primary screen, imaging, HUVEC, immunofluorescence, MLSMR starter and 10KST1 sets (AID 487;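 active = visually confirmed hit in the image check and inhibition above 20%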;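 for inhibition: signal is fraction of cell area covered by stained E-selectin grains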;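 for nuclei count: 100% = median nuclei count of all wells on the same plate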); settings: HUVEC TNFalpha-induced E-selectin immunofluorescence imaging, at 2 µM; inhibition: stronger effect = higher value; nuclei count: measured here: cell number, toxicity
[4] = molecular target: Voltage-gated potassium channel subunit beta-2 (Rattus norvegicus) (UniProt P62483); assay: KvBeta enzyme negative modulators, primary screen, biochemical, NADPH fluorescence (AID 622;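 active = fluorescence slope higher than the sample average by over 3 SD, cut at about -0.22 in these data, passing the limit was not always enough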;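 note: slope of raw intensity against log time taken from 70 to 1610 s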); settings: recombinant KvBeta, 4-cyanobenzaldehyde reduction, at 10 µM, stronger effect = higher value
Chain of Voltage-gated potassium channel subunit beta-2 (Rattus norvegicus) (P62483 whole entry, looked up): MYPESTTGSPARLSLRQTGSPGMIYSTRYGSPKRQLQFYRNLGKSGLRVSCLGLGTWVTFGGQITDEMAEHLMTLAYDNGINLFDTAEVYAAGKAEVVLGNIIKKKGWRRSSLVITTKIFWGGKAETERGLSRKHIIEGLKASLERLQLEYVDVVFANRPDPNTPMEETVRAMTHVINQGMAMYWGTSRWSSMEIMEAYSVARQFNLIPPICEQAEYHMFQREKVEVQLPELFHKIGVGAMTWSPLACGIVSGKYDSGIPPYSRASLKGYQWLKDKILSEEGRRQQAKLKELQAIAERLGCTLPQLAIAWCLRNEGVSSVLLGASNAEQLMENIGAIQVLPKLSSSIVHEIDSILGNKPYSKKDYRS

[5] = molecular target: Voltage-gated potassium channel subunit beta-2 (Rattus norvegicus) (UniProt P62483); assay: KvBeta positive modulators, primary screen, biochemical, NADPH fluorescence (AID 623;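 active = NADPH fluorescence slope more negative than the mean of all samples by about 3 SD, 99.7% confidence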;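 note: fluorescence intensity change per second fitted from 20 to 320 s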); settings: Recombinant KvBeta, NADPH fluorescence decrease slope, 10 min; at 10 µM; stronger effect = lower value
[6] = molecular target: Alpha-2C adrenergic receptor (Homo sapiens) (UniProt P18825); assay: modulators of alpha2C/GIRK thallium flux, primary screen, cell-based, HEK293 alpha2C/GIRK1/2 (AID 624;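 active = fluorescence slope after compound addition differing from the mean of all screened samples at 99.7% confidence, in either direction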;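 note: slope of fluorescence ratio to pre-addition baseline per second over 15 to 24 s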); settings: thallium flux BTC fluorescence, at 10 µM, actives lie on both sides
Chain of Alpha-2C adrenergic receptor (Homo sapiens) (P18825 whole entry, looked up): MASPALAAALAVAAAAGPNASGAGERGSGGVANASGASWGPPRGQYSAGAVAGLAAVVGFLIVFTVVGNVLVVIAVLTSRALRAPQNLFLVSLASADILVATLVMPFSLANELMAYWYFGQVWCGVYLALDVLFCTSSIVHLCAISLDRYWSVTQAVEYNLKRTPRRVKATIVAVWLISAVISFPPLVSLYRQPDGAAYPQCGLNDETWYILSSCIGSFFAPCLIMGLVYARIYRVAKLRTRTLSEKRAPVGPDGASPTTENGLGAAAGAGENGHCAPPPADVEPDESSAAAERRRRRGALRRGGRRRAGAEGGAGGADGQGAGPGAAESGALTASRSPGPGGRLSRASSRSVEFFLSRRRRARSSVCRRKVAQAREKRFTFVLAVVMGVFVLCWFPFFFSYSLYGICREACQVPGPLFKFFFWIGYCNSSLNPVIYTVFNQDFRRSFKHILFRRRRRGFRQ

[7] = inhibitors of Sendai virus-induced IRF3 signaling, primary screen, TLR/RLR signaling modifier project, cell-based, Sendai virus stimulus, luciferase, 10K MLSCN set (AID 602276;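 active = inhibition at or above 50% at 10 µM; inactive = inhibition below 50%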;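 note: firefly luciferase from ISG56 promoter only with Renilla not read in this screen; 0% = Sendai virus plus DMSO and 100% = medium plus DMSO without virus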); settings: HEK293 RL24 IRF3 luciferase reporter, at 10 µM, stronger effect = higher value
[8] = inhibitors of poly I:C-induced TLR3 signaling, primary screen, cell-based, poly I:C stimulus, luciferase, 10K MLSCN set (AID 602277); settings: HEK293-TLR3 RL24 IRF3 luciferase reporter, at 10 µM, stronger effect = higher value

Row | Compound | cell count [1] | inhibition [1] | inhibition of aggregation [2] | nuclei count [2] [%] | inhibition [3] | nuclei count [3] [%] | fluorescence slope [4] | NADPH fluorescence slope [5] | slope [6] | inhibition [7] | inhibition [8]
1 | O=C(NC1CCCCC1)c1ccc(S(=O)(=O)N2CCCCC2)cc1 | 392 | 2.1% (inactive) | 5.8% (inactive) | 96.4 | -49.2% (inactive) | 119 | -0.588 (inactive) | 1.4e-05 (inactive) | 0.00499 (inactive) | -18.3% (inactive) | -7.9% (inactive)
2 | CCOCCn1c(CN2CCN(CC)CC2)nc2c1c(=O)n(C)c(=O)n2C | 638 | 2.9% (inactive) | 12.8% (inactive) | 92.7 | -15.7% (inactive) | 110 | -0.568 (inactive) | -2.7e-05 (inactive) | 0.0075 (inactive) | 4.19% (inactive) | 33.7% (inactive)
3 | O=C(COc1ccc(Cl)cc1)NCc1nnc(SCC(=O)Nc2ccc3c(c2)OCCO3)o1 | 375 | 0% (inactive) | 4.2% (inactive) | 99.9 | -9.1% (inactive) | 119 | -0.359 (inactive) | -3.4e-06 (inactive) | 0.00522 (inactive) | -4.54% (inactive) | -2.34% (inactive)
4 | COc1ccc(CNC(=O)c2cnc3n(c2=O)CCS3)cc1 | 591 | -6.4% (inactive) | 15.6% (inactive) | 97.2 | 15.6% (inactive) | 95.7 | -0.369 (inactive) | 4e-05 (inactive) | 0.00542 (inactive) | 10.9% (inactive) | 29.1% (inactive)
5 | O=C(c1cnccn1)N(c1ccccc1)C1(C(=O)NC2CCCC2)CCCCC1 | 630 | -15.7% (inactive) | 4.8% (inactive) | 96.4 | -31.9% (inactive) | 116 | -0.518 (inactive) | -5.8e-05 (inactive) | 0.00495 (inactive) | 6.65% (inactive) | 16.5% (inactive)
6 | CCN(CC)CCn1c2ccccc2c2nc(C)sc21 | 613 | -3.3% (inactive) | -5% (inactive) | 98.7 | 34% (inactive) | 86.3 | -0.622 (inactive) | -3.9e-06 (inactive) | 0.00718 (inactive) | 16.1% (inactive) | 21.2% (inactive)
7 | CCC1(C)Cc2c(C#N)c(N)n(N)c(=S)c2CO1 (stereo not given) | 795 | 1.1% (inactive) | -11.2% (inactive) | 97.6 | -97% (inactive) | 106 | -0.422 (inactive) | -4.6e-05 (inactive) | 0.00514 (inactive) | 9.11% (inactive) | 22.9% (inactive)
8 | CCc1nnc(NC(=O)c2cc3ccccc3oc2=O)s1 | 597 | -9.6% (inactive) | 15.7% (inactive) | 96.9 | -67.3% (inactive) | 96.3 | -0.57 (inactive) | -2e-05 (inactive) | 0.00433 (inactive) | -9.54% (inactive) | -77.5% (inactive)
9 | O=C1CCCC2=C1C(c1ccc(Br)cc1)c1c([nH]c(=S)[nH]c1=O)N2 (stereo not given) | 407 | -3.6% (inactive) | 17.6% (inactive) | 103 | -41.1% (inactive) | 109 | -0.378 (inactive) | -5.8e-05 (inactive) | 0.00391 (inactive) | 6.81% (inactive) | 17.9% (inactive)
10 | COc1ccc(NC(=O)CSc2nnc(Cc3cccn3C)n2-c2ccc(F)cc2)cc1 | 576 | 1.1% (inactive) | -14.5% (inactive) | 23.2 | -72.7% (inactive) | 112 | -0.577 (inactive) | 1.2e-05 (inactive) | 0.00735 (inactive) | 15% (inactive) | 18.7% (inactive)
11 | CCOC(=O)c1ccc(NC(=O)CCc2nc(-c3cccc(C)c3)no2)cc1 | 387 | 12.6% (inactive) | -10.1% (inactive) | 102 | -1% (inactive) | 100 | -0.565 (inactive) | -6.8e-05 (inactive) | 0.00651 (inactive) | -14.6% (inactive) | -24% (inactive)
12 | CC(C)OC(=O)CCCCCN1C(=O)CSC1=S | 448 | -9.2% (inactive) | -5.3% (inactive) | 80.5 | -93.7% (inactive) | 114 | -0.539 (inactive) | -1.3e-05 (inactive) | 0.00459 (inactive) | 1.67% (inactive) | -4.31% (inactive)
13 | CCN(C(=O)c1c(OC)cccc1OC)c1nnc(-c2cccnc2)s1 | 892 | 3.3% (inactive) | -35.8% (inactive) | 105 | -49.6% (inactive) | 137 | -0.336 (inactive) | -3.4e-05 (inactive) | 0.00467 (inactive) | 8.32% (inactive) | 18.6% (inactive)
14 | CCCCN(CC)CCCNC(=O)c1cc2c(=O)n(C)c3ccccc3c2n1C | 667 | 3.3% (inactive) | 14.5% (inactive) | 81.6 | -52.5% (inactive) | 107 | -0.611 (inactive) | -4.2e-05 (inactive) | 0.00621 (inactive) | 27.4% (inactive) | 69.5% (active)
15 | Cc1cc(C)nc(SCC(=O)Nc2ncc3c(n2)CCCC3=O)n1 | 188 | -8.6% (inactive) | 10.1% (inactive) | 98.6 | -9.1% (inactive) | 85.2 | -0.622 (inactive) | -1.1e-05 (inactive) | 0.00766 (inactive) | 6.63% (inactive) | 11.4% (inactive)
16 | Cc1cccc(CCNC(=O)C2CCCN(S(=O)(=O)c3cnc[nH]3)C2)c1 (stereo not given) | 518 | 16.1% (inactive) | 21.6% (inactive) | 89.8 | -107% (inactive) | 107 | -0.523 (inactive) | 6.1e-06 (inactive) | 0.0065 (inactive) | 30.1% (inactive) | 8.46% (inactive)
17 | CCN(CC)C(=O)CSc1nnc(-c2cc(OC)cc(OC)c2)o1 | 733 | 0.6% (inactive) | 10.3% (inactive) | 100 | 19.1% (inactive) | 109 | -0.413 (inactive) | -4.5e-05 (inactive) | 0.00522 (inactive) | 8.18% (inactive) | 2.13% (inactive)
18 | Cc1oc(-c2ccc(Cl)cc2)cc1-c1nn2c(-c3ccoc3C)nnc2s1 | 644 | -3.9% (inactive) | -0.4% (inactive) | 94.6 | -24.2% (inactive) | 105 | -0.497 (inactive) | -3.8e-05 (inactive) | 0.00371 (inactive) | 19.8% (inactive) | 23% (inactive)
19 | CCC1(NC(C)=O)CC2CC1CC2NC(C)=O (stereo not given) | 340 | -1.4% (inactive) | -4.3% (inactive) | 100 | -37.4% (inactive) | 103 | -0.614 (inactive) | -1.3e-05 (inactive) | 0.00321 (inactive) | 1.63% (inactive) | 3.3% (inactive)
20 | CCN1CCN(C(CNC(=O)c2ccc3c(c2)OCO3)c2cccnc2)CC1 (stereo not given) | 796 | -13.5% (inactive) | 0.6% (inactive) | 98 | -10.9% (inactive) | 109 | -0.541 (inactive) | 1.4e-05 (inactive) | 0.00612 (inactive) | -18.9% (inactive) | -1.81% (inactive)
